Source: the supplement of paper PMC6555819

Assays:
Experiment in all cases: PBM binding z-score (relative to random genomic background probes); higher = stronger binding; sequences stand for … in GC…GCGATTGACAGCGTAGAATGAAGG
[1] = system: FXR:RXRa (NR concentration 270 nM, RXRa partner concentration 90 nM)
Summary of the method: (§1)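 Binding z-scores were set against random background probes. The data came from custom Agilent 4×180K protein-binding microarrays carrying double-stranded probes with 34-nt variable regions, incubated 1 h with ligand-free nuclear receptor dimers. Partner-specific antibodies detected binding, and scanned fluorescence was regression-normalized.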

[2] = system: LXRa:RXRa (NR concentration 270 nM, RXRa partner concentration 90 nM)
Summary of the method: as §1

[3] = system: LXRa homodimer (NR concentration 270 nM)
Summary of the method: as §1

[4] = system: LXRb:RXRa (NR concentration 270 nM, RXRa partner concentration 90 nM)
Summary of the method: as §1

[5] = system: LXRb homodimer (NR concentration 270 nM)
Summary of the method: as §1

[6] = system: PPARa:RXRa (NR concentration 270 nM, RXRa partner concentration 90 nM)
Summary of the method: as §1

[7] = system: PPARg:RXRa (NR concentration 180 nM, RXRa partner concentration 90 nM)
Summary of the method: as §1

[8] = system: PPARg:RXRa 270nM:90nM, anti-RXR (NR concentration 270 nM, RXRa partner concentration 90 nM)
Summary of the method: as §1

[9] = system: PPARg:RXRa 30nM:10nM, anti-RXR (NR concentration 30 nM, RXRa partner concentration 10 nM)
Summary of the method: as §1

[10] = system: PPARg:RXRa 90nM:30nM, anti-RXR (NR concentration 90 nM, RXRa partner concentration 30 nM)
Summary of the method: as §1

[11] = system: PPARg:RXRa DBDmut IVT, anti-RXR (DBD mutation: RXRa K156A/R161A, NR concentration 270 nM, RXRa partner concentration 90 nM)
Summary of the method: as §1

[12] = system: PPARg:RXRa IVT, anti-PPARg (NR concentration 270 nM, RXRa partner concentration 90 nM)
Summary of the method: as §1

[13] = system: PPARg DBDmut:RXRa IVT, anti-PPARg (DBD mutation: PPARg1 K132A/R137A, NR concentration 270 nM, RXRa partner concentration 90 nM)
Summary of the method: as §1

[14] = system: PPARg DBDmut IVT, anti-PPARg (DBD mutation: PPARg1 K132A/R137A, NR concentration 270 nM)
Summary of the method: as §1

[15] = system: PPARg homodimer (NR concentration 180 nM)
Summary of the method: as §1

[16] = system: PXR:RXRa (NR concentration 270 nM, RXRa partner concentration 90 nM)
Summary of the method: as §1

[17] = system: PXR homodimer (NR concentration 270 nM)
Summary of the method: as §1

[18] = system: RARa:RXR (NR concentration 270 nM, RXRa partner concentration 90 nM)
Summary of the method: as §1

[19] = system: RARa homodimer (NR concentration 270 nM)
Summary of the method: as §1

[20] = system: RARb:RXRa (NR concentration 270 nM, RXRa partner concentration 90 nM)
Summary of the method: as §1

Sequence | PBM binding z-score [1] | PBM binding z-score [2] | PBM binding z-score [3] | PBM binding z-score [4] | PBM binding z-score [5] | PBM binding z-score [6] | PBM binding z-score [7] | PBM binding z-score [8] | PBM binding z-score [9] | PBM binding z-score [10] | PBM binding z-score [11] | PBM binding z-score [12] | PBM binding z-score [13] | PBM binding z-score [14] | PBM binding z-score [15] | PBM binding z-score [16] | PBM binding z-score [17] | PBM binding z-score [18] | PBM binding z-score [19] | PBM binding z-score [20]
CCGACTGGGGCAGAAAGGATACCATACCATCCGG | -0.81 | -0.88 | -0.438 | -0.926 | -1.2 | -0.597 | 0.937 | -0.0255 | -0.593 | -0.344 | 0.646 | 0.728 | -0.578 | -1.57 | -0.142 | -0.951 | -0.394 | -1.06 | -0.437 | 0.0733
CGTCAAAGTTCAAGGTAACGGAACAGAAAGCAGC | 6.15 | 5.59 | 2.26 | 3.12 | 0.735 | 4.63 | 4.57 | 5.32 | 2.47 | 4.21 | 0.343 | 2.24 | 0.485 | 0.919 | 1.96 | 3.99 | 2.13 | 3.36 | 1.04 | 5.07
CCTGCTAGGTCAAGGTCAGCTAATCTACAGTATG | 4.87 | 3.95 | 1.09 | 3.19 | 0.294 | 4.45 | 3.7 | 4.63 | 1.39 | 3.47 | 4.9 | 4.64 | 0.201 | -0.28 | 2.21 | 3.45 | 0.401 | 3.88 | 1.15 | 5.09
CCTCCTGGGCCAAAAAGGTCATTGATGCCGATAA | 3.19 | 3.89 | 2.81 | 4.12 | 0.202 | 4.47 | 0.997 | 2.63 | 0.448 | 1.63 | -0.0525 | 1.53 | -0.96 | -0.947 | 2.51 | 4.62 | 2.5 | 4.44 | 0.621 | 3.9
ACTAGCAGGCCAAGTTTGGGTCAATCAAACAAAG | 0.471 | 0.228 | -0.484 | 0.918 | -1.03 | 1.55 | -0.0982 | 0.263 | -0.327 | -0.105 | 0.842 | 0.959 | -0.753 | -0.879 | 0.326 | 0.526 | -0.382 | 1.33 | -0.558 | 1.65
ACTTACGGGTTAACGAGGTTATAGCACGCGTATA | 2.07 | 2.74 | 0.54 | 2.31 | 0.221 | 3.12 | 1.66 | 2.16 | 0.682 | 1.49 | 1.74 | 2.15 | 0.886 | 1.18 | 1.01 | 2.88 | 0.801 | 2.6 | 0.88 | 1.69
ATATGTAGGTTAGCTAGGGTCATTCAGACTAGGC | 4.45 | 5.22 | 1.89 | 3.59 | 0.624 | 4.36 | 4.65 | 4.41 | 2.3 | 3.61 | 6.58 | 6.18 | 2.95 | 1.89 | 3.4 | 5.64 | 2.1 | 4.85 | 1.52 | 2.71
CCTAGCAGGCCAATCTGGGTTACTCAAGGCTTGA | 0.0367 | -0.0703 | -0.681 | -0.364 | -1.09 | 1.18 | 0.194 | 0.0942 | -1.01 | -0.507 | 3.14 | 3.29 | -0.813 | -1.24 | -0.705 | -0.391 | -0.895 | -0.308 | -0.89 | 0.268
CCTACCGGGCCATCAGGTCATTGATATCAACGTT | 1.4 | 1.26 | 1.91 | 1.66 | 0.209 | 1.93 | 0.875 | 1.59 | -0.00582 | 1.09 | 0.52 | 1.97 | -0.847 | -0.348 | 1.25 | 1.64 | 0.864 | 1.95 | 0.127 | 2.21
ACTATTAGTTGAGACGAGGGCATCCGATAGGTTG | 0.433 | -0.0452 | 0.0875 | -0.216 | 0.112 | 0.0329 | 0.689 | -0.118 | 0.0451 | 0.0642 | 0.0561 | -0.111 | 1.09 | 0.274 | -0.612 | 1.7 | 0.926 | 0.817 | 0.577 | 0.742
CAAACTAGCTCAAAGGTCAAAGTCGAGCCAACCA | 5.95 | 5.85 | 4.59 | 5.66 | 2.54 | 6.14 | 9.32 | 8.51 | 8.32 | 9.43 | 1.24 | 4.54 | 0.599 | 0.63 | 4.6 | 5.37 | 1.71 | 6.39 | 2.49 | 4.76
CCGACTGGGGCAGAGAGGTTACCATACCATCCGG | -0.137 | 0.273 | -0.349 | 0.271 | -1.44 | 1.48 | 1.35 | 1.6 | -0.221 | 0.899 | 2.02 | 1.91 | -0.515 | -1.59 | 0.15 | 0.359 | -0.131 | 0.845 | 0.129 | 1.24
GCTTACGGGTCACAGGTTATAGCATGAATAGAAT | 6.03 | 3.91 | -0.00317 | 3.73 | 0.0394 | 5.75 | 7.57 | 6.67 | 4.61 | 6.2 | 4.72 | 5.4 | 2.51 | 1.47 | 1.81 | 3.52 | -0.0291 | 4.84 | 0.515 | 4.03
GCTCGGAGGACAAGGTCAGAGATTTGTCCGTAGA | 1.22 | 1.62 | -0.347 | 1.2 | -0.658 | 2.13 | 0.719 | 1.53 | -0.349 | 0.587 | -0.252 | 0.673 | -0.517 | -0.427 | 0.0878 | 1.24 | -0.24 | 1.77 | -0.275 | 3.48
